Shown is part of a subset that was picked to be rich in hits.
Vaccinia pol inh: vaccinia E9 polymerase processive synthesis inhibitors, primary screen, biochemical, absorbance | 0.94% of 46,000 active | in vitro processive DNA synthesis, absorbance read-out; hits give low values | Vaccinia virus DNA polymerase (E9) processive complex | normalized absorbance, % (test concentration not listed); in the data active = normalized absorbance mostly below about 85%, no sharp cut-off; inactive = mostly above about 86%
The depositor's hits bear a star.

SMILES	Vaccinia pol inh
COC(=O)c1c(NC(=O)c2ccc(OC)cc2)sc2c1CCN(C)C2	92
CCCCCCCCCCCCCCCC[n+]1ccccc1	17*
O=c1cc(-c2ccccc2)oc2cc(O)cc(O)c12	100
CC1(C)CC(=O)C2=C(C1)Nc1ccccc1N(C(=O)C(F)(F)F)C2c1ccc(Cl)cc1Cl (stereo not drawn)	100
CC1(C)CC(=O)C=C(NC(=O)Nc2ccccc2)C1	102
O=C(CCSc1ccc(Br)cc1)Nc1ccc(F)cc1	96
CCSC1=C(C#N)C(=O)NC(/C=C/c2ccccc2)S1 (stereo not drawn)	108
Cc1cccc2c1-c1sc(C(=O)NCCN3CCCCC3C)cc1CO2 (stereo not drawn)	91
O=C(Nc1ccc(S(=O)(=O)N2CCCC2)cc1)c1ccco1	115
COc1ccc2nc(NC(=O)CN(c3ccc(C)cc3)S(=O)(=O)c3c(C)noc3C)sc2c1	100
CC(=O)Nc1ccc(S(=O)(=O)NCc2ccc(C(=O)NC3CCCC(C)C3C)cc2)cc1 (stereo not drawn)	103
OC(CNC1CCCC1)Cn1c2ccccc2c2ccccc21 (stereo not drawn)	80*
CN1CCc2c(sc(NC(=O)c3ccc4ncsc4c3)c2C(N)=O)C1	85*
CSc1nc2ccccc2n1CN(C)Cc1ccccc1	100
O=C1N[C@H](C(=O)O)C1Cc1ccccc1 (stereo partly drawn)	99
Cc1ccc(-n2c(=O)c3c(c4cc(C)ccc4n3C)n(CC(N)=O)c2=O)cc1	93
O=CN1CCN(CC(O)Cn2c3ccccc3c3ccccc32)CC1 (stereo not drawn)	100
Cc1ccc(S(=O)(=O)NCC(O)Cn2c3ccccc3c3ccccc32)cc1 (stereo not drawn)	100
O=C(O)CN1CCC(c2ccccc2)CC1	103
Nc1ccc(-c2ccc(N)cc2)cc1	72*
Cc1ccc(-c2cc(=O)c3ccc4ccccc4c3o2)cc1	99
COC(CNC(=O)c1cc(-c2ccccn2)nc2ccc(S(=O)(=O)N3CCC(C)CC3)cc12)OC	104
Cc1nn(-c2ccccc2)c2sc(C#N)c(N)c12	80*
O=C(O)C(Cc1ccccc1)NS(=O)(=O)c1ccc2[nH]c(=O)c(=O)[nH]c2c1 (stereo not drawn)	109
Oc1c(Cl)cc(Cl)cc1Sc1cc(Cl)cc(Cl)c1O	60*
SMILES	Vaccinia pol inh
C=CCN1C(=O)/C(=C\c2ccc(OCc3ccccc3C#N)cc2)C(=O)NC1=S	100
CCN(CC)CCCn1c(-c2ccccc2)cn2c3ccccc3nc12	100
O=C(c1cc(-c2ccc(F)cc2)nc2ccccc12)N1CCOCC1	97
CCN1CCN(CCCNC(=O)c2cc3cc4ccc(Cl)cc4nc3o2)CC1	94
O=C(c1snc2ccc(Cl)cc12)N1CCc2ccccc2C1	103
Cc1ccc2c(c1)c1cccc3c1n2CCN3CCC(N)=O	63*
Nc1ccc(Br)cc1C(NCC(=O)O)c1ccccc1 (stereo not drawn)	89
CC(C)OC(=O)c1ccc2[nH]c3c(c2c1)CCCC3	103
C[C@@H]1CC2C3CCC4=CC(=O)C=C[C@]4(C)[C@@]3(F)[C@@H](O)C[C@]2(C)[C@@]1(O)C(=O)COP(=O)(O)O (stereo partly drawn)	100
CCOc1ccc2c(c1)C1C=CCC1C(c1ccc(C(=O)OC)cc1)N2 (stereo not drawn)	105
CN(C)S(=O)(=O)Nc1cccc(N)c1	97
O=C(C1=C(O)C(=O)N(Cc2cccnc2)C1c1ccncc1)c1cccs1 (stereo not drawn)	102
COC(=O)CN1C(=O)COc2ccc(C)cc21	102
CC(C)c1ccc(NC(=O)c2cc3n(n2)C(C(F)(F)F)CC(c2ccco2)N3)cc1 (stereo not drawn)	94
CC(C)=C1C2C=CC1C1C(=O)N(Cc3cccnc3)C(=O)C21 (stereo not drawn)	100
Cc1cc(-c2ccc(Cl)s2)nc(-n2cccc2)n1	124
Nc1ncnc2c1nc(Br)n2C1O[C@H]2COP(=O)(O)O[C@@H]2[C@@H]1O (stereo partly drawn)	99
Cc1c(Cl)cccc1NC(=O)CC(NCc1ccccn1)C(=O)O (stereo not drawn)	100
CCOC(=O)c1ccc(CN)cc1	98
Cc1ccc(-c2nn(CC(=O)N(C)C)c(=O)c3ccccc23)cc1	100
Nc1cc(C(F)(F)F)ccc1OCc1ccccc1	99
O=C1c2ccccc2-c2n[nH]c(=O)c3ccc(N4CCOCC4)c1c23	99
N#C/C(=C\c1ccc(Cl)c(Cl)c1)c1ccc(NC(N)=O)cc1	104
Clc1ccc2oc(-c3ccccc3)cc(=NCc3cccnc3)c2c1	66*
C=Cc1c(C)c2cc3[nH]c(cc4nc(cc5nc(cc1[nH]2)C(C)=C5CCC(=O)O)C(CCC(=O)O)=C4C)c(C)c3C=C	22*
SMILES	Vaccinia pol inh
CN1CCN(CCNC(=O)c2cc3c(=O)n(C)c4ccccc4c3n2C)CC1	62*
CN(C)Cc1cc2ccccc2[nH]1	100
CC1=C(C(=O)N(CC2CC=CCC2)CC2CCCO2)C2(CCCCC2)OC1=O (stereo not drawn)	102
CN(c1ccccc1C(=O)O)S(=O)(=O)c1ccc2c3c(cccc13)C(=O)N2	50*
CCOC(=O)c1oc2ccccc2c1NC(=O)c1ccc(S(=O)(=O)N(C)C)cc1	104
COc1cc(N=Cc2cc3cccc(C)c3nc2Cl)c(OC)cc1Cl	101
c1ccc(-c2cn3c(nc4ccccc43)s2)cc1	80*
Cc1cc(NCc2cccnc2)c2ccc(Cl)cc2n1	103
O=C(NCCCN1CCOCC1)c1ccc2c(=O)n(CCCN3CCCC3=O)c(=S)[nH]c2c1	101
N#Cc1nc(-c2ccccc2)oc1NCCN1CCCCC1	101
O=C(Nc1cccc(C(F)(F)F)c1)C(F)(F)F	88
COc1cc2c3c(c1O)-c1c(cccc1OC)CC3[N+](C)(C)CC2 (stereo not drawn)	100
Cc1cccc(Oc2coc3cc(OC(=O)c4ccc(F)cc4)ccc3c2=O)c1	100
COC(CNC(=O)c1cc(Sc2nnc(C)s2)nc2ccccc12)OC	93
CCN(CC)S(=O)(=O)c1cc(C(=O)N(C)c2ccccc2)ccc1Cl	100
CC(=O)Nc1ccc(N=Cc2ccc(C)cc2)cc1	100
O=C(O)c1cccc(-c2ccc(/C=C3/SC(=O)N(c4ccccc4)C3=O)o2)c1	95
N#CSCC(=O)n1c2ccccc2c2ccccc21	100
CCN1C=C/C(=C\c2cc[n+](CC)c3ccccc23)c2ccccc21	65*
CN(C)Cc1c2ccccc2cc2ccccc12	47*
N#CC(C#N)=C(Nc1ccc(Br)cc1)SCc1ccc(F)cc1	86
CCOC(=O)c1c(NC(=O)CCN2CCOCC2)sc(C)c1-c1ccccc1	82
O=C(O)c1cccc(NCc2ccc3c(c2)OCO3)c1	99
O=C(O)c1cccc(N2C(=O)CCC2=O)c1	101
CCOC(=O)c1cccc2c1-c1ccccc1C2=O	92
SMILES	Vaccinia pol inh
CCc1ccc(N2C(=S)N(C(=O)c3cccs3)C3CC2(C)Oc2ccccc23)cc1 (stereo not drawn)	102
NC(=Nc1ccccc1)NC(=O)c1nc(Cl)c(N)nc1N	51*
O=C(Oc1ccccc1OC(=O)C1C2CCCCC21)C1C2CCCCC21 (stereo not drawn)	100
O=C(CC(=O)c1ccccc1)Nc1cc(C(F)(F)F)ccc1Cl	100
CCC(C)NC(=O)c1ccc2c(c1)N=C(C)c1cc(Cl)ccc1S2 (stereo not drawn)	97
Cc1cc(C)nc(NC(N)=NCc2ccccc2)n1	98
CC(C)CC(C(=O)O)N1C(=O)C2C3c4ccccc4C(c4ccccc43)C2C1=O (stereo not drawn)	100
NC(=O)c1ncc(C(F)(F)F)cc1SCc1ccc(Cl)cc1	86
CN(C)CC1CCCCC1O (stereo not drawn)	84
Nc1ccc2c(c1)nc(-c1ccccc1)c1cc(N)ccc12	98
CN(C)C(=O)n1nc2c3c(cccc31)C(=O)c1ccccc1-2	69

From PubChem
